# Source: PubChem BioAssay (NCATS)
# Records with an inconclusive call do not appear. Unmarked numbers belong to inactive results. Calls of active or inactive are those of the source. Calls come from the whole dose curve; as a rule, active = well fitted cell-killing curve with a large enough effect; inconclusive = small, poorly fitted or top-dose-only effect, or effect the other way; inactive = no such curve, though single readings can be large or run the other way.
# Assay: Viability qHTS for spleen associated tyrosine kinase inhibitor (SYKi) drug resistant MV4-11 cells (AID 1963824); note: nearly all actives have a fitted effect of over 35% in size
# Settings: SYKi-resistant MV4-11 viability, CellTiter-Glo, 72 h; series mostly up to 45 µM
# Summary of the method: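 SYK-inhibitor-resistant MV4-11 AML cells were seeded at 500 per well onto compound and cultured 72 hours (37 °C, 5% CO2). CellTiter-Glo was then added, and after 10 min at room temperature, luminescence gave viability.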
# Potency is the fitted concentration of half-maximal effect.
SMILES,Potency,"viability, % of control"
C=C1C[C@@H]2CC[C@@]34C[C@H]5O[C@H]6[C@@H](O3)[C@H]3O[C@H](CC[C@@H]3O[C@H]6[C@H]5O4)CC(=O)C[C@@H]3[C@@H](OC)[C@@H](C[C@H](O)CN)O[C@H]3C[C@H]3O[C@@H](CC[C@@H]1O2)C[C@@H](C)C3=C,0.0005 µM (active),
COC(=O)c1ccnc(-c2cc(C(=O)NCCc3ccccc3)ccn2)c1,inactive,
[2H]C([2H])(Nc1nc(-c2ccccc2C([2H])(C([2H])([2H])[2H])C([2H])([2H])[2H])ncc1C)c1ccc(-n2ccnn2)cc1,11.8 µM (active),
Cn1nc(C(C)(C)C)cc1C(=O)N[C@@H](Cc1cccc(Cl)c1)C(=O)NCC#N,13 µM (active),
CCC/C=C/C=C/C1CC(O)C2(O)C(=O)OCC12 (stereo not given),inactive,
COc1ccnc(CS(=O)c2nc3cc(OC(F)F)ccc3[nH]2)c1OC (stereo not given),inactive,
C[C@@H](NC(=O)[C@H](O)c1cc(F)cc(F)c1)C(=O)N[C@@H]1C(=O)N(C)c2ccccc2-c2ccccc21,18.4 µM (active),
C=CC(=O)Nc1cccc(CN2C(=O)N(c3c(Cl)c(OC)cc(OC)c3Cl)Cc3cnc(NCCCCN(CC)CC)nc32)c1,3.66 µM (active),
COc1ccc2nc3ccc(OC)cc3c(SCCCN)c2c1,2.31 µM (active),
Cc1ccc(Cl)c(Nc2ccccc2C(=O)O)c1Cl,15 µM (active),
C[C@@H]1C(=O)O[C@H]2[C@H]1CC[C@@]1(C)C(=O)C=C[C@@](C)(O)[C@H]21,inactive,
CC(=O)OCC(=O)[C@@]12O[C@@H]1C[C@H]1[C@@H]3CC=C4C[C@@H](O)CC[C@]4(C)[C@H]3CC[C@@]12C,18.4 µM (active),
COC(=O)[C@H](O)[C@H]1C(C)(C)[C@H](OC(=O)C(C)C)[C@@]2(O)C(=O)[C@]1(C)C1CC[C@]3(C)C(CC(=O)O[C@H]3c3ccoc3)[C@]13O[C@@H]32 (stereo not given in full),inactive,
O=C(CNC(=O)c1cccc(C(F)(F)F)c1)N[C@@H]1CCN(Cc2ccc(Cl)cc2)C1,23.1 µM (active),
C=CC1C(O[C@@H]2O[C@H](CO)[C@@H](O)[C@H](O)[C@H]2O)OC=C(C(=O)OC)C1CC(=O)O (stereo not given in full),inactive,
Cn1c(CO)c(-c2ccccc2)c2cc([N+](=O)[O-])ccc21,23.1 µM (active),
Cc1cc(N)c2ccccc2[n+]1CCCCCCCCCC[n+]1c(C)cc(N)c2ccccc21,0.58 µM (active),
O=C(O)c1ccc(NC(=O)[C@H](CC2CCCC2)n2cnc(C(F)(F)F)c2)nc1,2.91 µM (active),
C/C=C(/C)C(=O)OC1C=C2C3C(C)C(C)C(OC(=O)C(C)C(C)O)CC3(C)CCC2(C)C2(C)CC(OC(C)=O)C3C(C)(C)C(O)C(=O)CC3(C)C12 (stereo not given),4.32 µM (active),
O=S(=O)(Nc1ccc(C(O)(C(F)(F)F)C(F)(F)F)cc1)c1cccs1,16.4 µM (active),
COC1C(=O)CCC2(CO2)C1(O)C1(C)OC1CC=C(C)C (stereo not given),inactive,
CCCSc1nc(NC2CC2c2ccc(F)c(F)c2)c2nnn(C3CC(OCCO)C(O)C3O)c2n1 (stereo not given),20.6 µM (active),
COc1c(-c2ccc3cc(NS(C)(=O)=O)ccc3c2)cc(-n2ccc(=O)[nH]c2=O)cc1C(C)(C)C,16.4 µM (active),
CC(C)(CO)c1cc2cc(NC(=O)C3(c4ccc5c(c4)OC(F)(F)O5)CC3)c(F)cc2n1CC(O)CO (stereo not given),16.4 µM (active),
C=CC(C)(C)C1(CC2NC(=O)C3CCCN3C2=O)C(=O)Nc2cc3c(cc21)C=CC(C)(C)O3 (stereo not given),1.12 µM (active),
CC1OC(O[C@H]2[C@@H](O)C[C@@]3(C)C([C@H](O)C[C@]4(C)C3CC=C3C5CC(C)(C)CC[C@]5(C(=O)OC5OC(CO)C(O)C(O)C5OC5OCC(OC6OCC(OC7OCC(O)C(O)C7O)C(O)C6O)C(OC6OCC(O)(CO)C6O)C5O)CC[C@]34C)[C@]2(C)CO)C(O)C(O)C1O (stereo not given in full),,97% [at 9.25 µM]
N#Cc1ccc(COc2ccc(-c3cccc4nc(NC(=O)C5CC5)nn34)cc2)cn1,0.651 µM (active),
C[C@@H]1Cc2c([nH]c3ccccc23)[C@@H](c2c(F)cc(/C=C/C(=O)O)cc2F)N1CC(C)(C)F,20.9 µM (active),
COC(=O)C[C@H]1C(C)(C)[C@H](OC(=O)c2ccccc2)C2CC3=C4CC(=O)O[C@@H](c5ccoc5)[C@]4(C)CCC3[C@@]1(C)C2=O (stereo not given in full),10 µM (active),
Oc1ccc(-c2cnc3ccc(NCc4ccco4)nn23)cc1,0.092 µM (active),
